# Measured values from publication PMC7862700, “An all-to-all approach to the identification of sequence-specific readers for epigenetic DNA modifications on cytosine”.
# Key:
# Experiment in all cases: DAPPL (digital affinity profiling via proximity ligation, sequencing); 10 mM Tris-HCl pH 7.5, 50 mM NaCl, 1 mM DTT, 4% glycerol, room temperature, 30 min; GST-TFs on glutathione beads, 16-mer random dsDNA library, 0.1% formaldehyde crosslink after washing; high values mean tight binding
# [1] = target: T1, FEV (Homo sapiens, UniProt Q99581 1-238); conditions: protein: recombinant; tags: N-terminal GST; dsDNA, one strand shown
# T1 sequence: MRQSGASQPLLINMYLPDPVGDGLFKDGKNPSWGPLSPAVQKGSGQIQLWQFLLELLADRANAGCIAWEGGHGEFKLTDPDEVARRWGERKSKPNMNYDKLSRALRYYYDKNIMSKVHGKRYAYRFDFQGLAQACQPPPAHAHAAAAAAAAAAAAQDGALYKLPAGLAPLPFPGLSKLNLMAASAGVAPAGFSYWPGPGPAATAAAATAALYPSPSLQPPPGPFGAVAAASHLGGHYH
# Summary of the method: (§1)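 Each value of binding signal is a hexamer's read frequency for a factor divided by the same hexamer's frequency in the tag-only sample. Barcoded, bead-captured GST fusions of human transcription factors made in yeast were pooled with that sample and incubated with 200 nmole of a random double-stranded 16-mer DNA library in Tris/NaCl/DTT/glycerol buffer at room temperature for 30 min. Washing, 0.1% formaldehyde crosslinking, proximity ligation, PCR and Illumina NextSeq500 sequencing followed.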
# [2] = target: ETV5 (Homo sapiens, UniProt P41161 1-510); conditions: protein: recombinant; tags: N-terminal GST; dsDNA, one strand shown
# Summary of the method: as §1
# [3] = target: HSF1 (Homo sapiens, UniProt Q00613 1-529); conditions: protein: recombinant; tags: N-terminal GST; chain copies: 3; dsDNA, one strand shown
# Summary of the method: as §1
# [4] = target: T2, SPIC (Homo sapiens, UniProt Q8N5J4 1-248); conditions: protein: recombinant; tags: N-terminal GST; dsDNA, one strand shown
# T2 sequence: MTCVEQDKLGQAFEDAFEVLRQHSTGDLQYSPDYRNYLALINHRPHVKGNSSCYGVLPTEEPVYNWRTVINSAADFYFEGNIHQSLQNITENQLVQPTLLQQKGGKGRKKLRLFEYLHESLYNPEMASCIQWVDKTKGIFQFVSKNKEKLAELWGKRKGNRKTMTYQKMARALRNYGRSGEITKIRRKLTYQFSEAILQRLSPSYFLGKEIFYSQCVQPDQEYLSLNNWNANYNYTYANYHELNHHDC
# Summary of the method: as §1
# [5] = target: ELF4 (Homo sapiens, UniProt Q99607 1-663); conditions: protein: recombinant; tags: N-terminal GST; dsDNA, one strand shown
# Summary of the method: as §1
# [6] = target: T3, ELK4 (Homo sapiens, UniProt P28324-2 1-405); conditions: protein: recombinant; tags: N-terminal GST; dsDNA, one strand shown
# T3 sequence: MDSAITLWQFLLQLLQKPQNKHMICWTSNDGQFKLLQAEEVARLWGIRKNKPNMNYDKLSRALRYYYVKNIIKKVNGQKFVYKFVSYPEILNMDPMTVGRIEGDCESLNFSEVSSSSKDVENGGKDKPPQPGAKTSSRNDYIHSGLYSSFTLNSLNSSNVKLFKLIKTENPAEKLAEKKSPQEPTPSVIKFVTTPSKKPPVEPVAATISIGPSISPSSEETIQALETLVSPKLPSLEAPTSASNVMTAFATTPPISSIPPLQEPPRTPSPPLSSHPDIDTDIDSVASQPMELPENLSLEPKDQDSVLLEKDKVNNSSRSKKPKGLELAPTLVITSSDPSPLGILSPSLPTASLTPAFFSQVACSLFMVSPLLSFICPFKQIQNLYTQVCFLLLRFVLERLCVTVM
# Summary of the method: as §1
# [7] = target: T4, ETV2 (Homo sapiens, UniProt O00321 1-342); conditions: protein: recombinant; tags: N-terminal GST; dsDNA, one strand shown
# T4 sequence: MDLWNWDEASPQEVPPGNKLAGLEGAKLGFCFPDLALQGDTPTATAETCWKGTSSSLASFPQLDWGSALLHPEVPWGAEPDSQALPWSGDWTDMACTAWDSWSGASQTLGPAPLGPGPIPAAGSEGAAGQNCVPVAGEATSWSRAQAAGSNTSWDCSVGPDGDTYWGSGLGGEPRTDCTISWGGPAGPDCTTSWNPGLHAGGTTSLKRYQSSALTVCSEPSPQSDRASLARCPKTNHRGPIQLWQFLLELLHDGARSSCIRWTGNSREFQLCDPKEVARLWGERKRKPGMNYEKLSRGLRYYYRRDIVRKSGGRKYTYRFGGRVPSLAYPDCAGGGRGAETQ
# Summary of the method: as §1
# [8] = target: T5, ELF3 (Homo sapiens, UniProt P78545 1-371); conditions: protein: recombinant; tags: N-terminal GST; dsDNA, one strand shown
# T5 sequence: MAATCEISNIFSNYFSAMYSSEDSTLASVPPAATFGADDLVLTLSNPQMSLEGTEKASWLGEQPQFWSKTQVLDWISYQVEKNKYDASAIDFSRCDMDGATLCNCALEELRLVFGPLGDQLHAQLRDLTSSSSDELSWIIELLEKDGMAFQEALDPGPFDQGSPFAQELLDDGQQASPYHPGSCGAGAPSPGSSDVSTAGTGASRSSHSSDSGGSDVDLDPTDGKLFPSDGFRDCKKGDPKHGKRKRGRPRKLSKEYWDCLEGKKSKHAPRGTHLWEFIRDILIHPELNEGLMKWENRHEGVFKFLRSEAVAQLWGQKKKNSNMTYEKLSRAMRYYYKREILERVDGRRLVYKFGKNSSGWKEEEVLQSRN
# Summary of the method: as §1
# [9] = target: CRX (Homo sapiens, UniProt O43186 1-299); conditions: protein: recombinant; tags: N-terminal GST; dsDNA, one strand shown
# Summary of the method: as §1
# [10] = target: ETV1 (Homo sapiens, UniProt P50549 1-477); conditions: protein: recombinant; tags: N-terminal GST; dsDNA, one strand shown
# Summary of the method: as §1
# [11] = target: T6, ERF (Homo sapiens, UniProt P50548 1-548); conditions: protein: recombinant; tags: N-terminal GST; dsDNA, one strand shown
# T6 sequence: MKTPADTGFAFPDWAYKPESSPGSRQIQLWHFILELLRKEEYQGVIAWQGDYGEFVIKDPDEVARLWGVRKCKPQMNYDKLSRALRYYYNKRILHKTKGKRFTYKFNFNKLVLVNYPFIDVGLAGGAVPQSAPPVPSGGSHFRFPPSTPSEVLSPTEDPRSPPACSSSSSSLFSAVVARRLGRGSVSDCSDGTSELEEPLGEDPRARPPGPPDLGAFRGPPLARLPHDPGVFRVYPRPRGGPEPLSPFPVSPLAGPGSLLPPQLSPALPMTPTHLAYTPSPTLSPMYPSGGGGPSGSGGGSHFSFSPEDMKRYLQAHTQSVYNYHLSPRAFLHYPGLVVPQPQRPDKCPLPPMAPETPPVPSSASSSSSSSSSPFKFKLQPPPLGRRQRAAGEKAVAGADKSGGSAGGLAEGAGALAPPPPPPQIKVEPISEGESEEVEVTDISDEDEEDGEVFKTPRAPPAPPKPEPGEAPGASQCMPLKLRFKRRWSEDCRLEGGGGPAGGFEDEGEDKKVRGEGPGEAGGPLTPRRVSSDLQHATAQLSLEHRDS
# Summary of the method: as §1
# [12] = target: T7, ETV3L (Homo sapiens, UniProt Q6ZN32 1-361); conditions: protein: recombinant; tags: N-terminal GST; dsDNA, one strand shown
# T7 sequence: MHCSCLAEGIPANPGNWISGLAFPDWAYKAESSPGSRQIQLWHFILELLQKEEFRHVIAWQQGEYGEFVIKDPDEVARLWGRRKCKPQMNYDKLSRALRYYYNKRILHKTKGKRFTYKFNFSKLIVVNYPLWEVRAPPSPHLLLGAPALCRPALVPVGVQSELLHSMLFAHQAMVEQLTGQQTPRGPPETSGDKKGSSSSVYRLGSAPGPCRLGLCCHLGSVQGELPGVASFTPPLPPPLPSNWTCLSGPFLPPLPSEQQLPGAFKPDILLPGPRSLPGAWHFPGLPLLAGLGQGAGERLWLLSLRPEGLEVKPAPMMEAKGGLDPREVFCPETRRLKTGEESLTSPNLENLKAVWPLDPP
# Summary of the method: as §1
# [13] = target: T8, ETS2 (Homo sapiens, UniProt P15036 1-469); conditions: protein: recombinant; tags: N-terminal GST; dsDNA, one strand shown
# T8 sequence: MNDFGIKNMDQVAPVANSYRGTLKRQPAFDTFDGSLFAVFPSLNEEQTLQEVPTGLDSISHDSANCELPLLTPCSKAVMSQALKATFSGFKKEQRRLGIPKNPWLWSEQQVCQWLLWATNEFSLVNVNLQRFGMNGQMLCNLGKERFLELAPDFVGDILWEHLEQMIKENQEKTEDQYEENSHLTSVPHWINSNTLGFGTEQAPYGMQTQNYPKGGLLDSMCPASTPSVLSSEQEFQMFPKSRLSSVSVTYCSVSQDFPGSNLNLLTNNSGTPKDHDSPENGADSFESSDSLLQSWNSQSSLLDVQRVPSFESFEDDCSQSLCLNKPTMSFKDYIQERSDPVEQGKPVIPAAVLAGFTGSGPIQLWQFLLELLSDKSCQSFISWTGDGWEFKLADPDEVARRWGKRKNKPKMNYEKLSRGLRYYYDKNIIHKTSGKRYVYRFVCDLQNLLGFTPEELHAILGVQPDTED
# Summary of the method: as §1
# [14] = target: T9, SPDEF (Homo sapiens, UniProt O95238 1-335); conditions: protein: recombinant; tags: N-terminal GST; dsDNA, one strand shown
# T9 sequence: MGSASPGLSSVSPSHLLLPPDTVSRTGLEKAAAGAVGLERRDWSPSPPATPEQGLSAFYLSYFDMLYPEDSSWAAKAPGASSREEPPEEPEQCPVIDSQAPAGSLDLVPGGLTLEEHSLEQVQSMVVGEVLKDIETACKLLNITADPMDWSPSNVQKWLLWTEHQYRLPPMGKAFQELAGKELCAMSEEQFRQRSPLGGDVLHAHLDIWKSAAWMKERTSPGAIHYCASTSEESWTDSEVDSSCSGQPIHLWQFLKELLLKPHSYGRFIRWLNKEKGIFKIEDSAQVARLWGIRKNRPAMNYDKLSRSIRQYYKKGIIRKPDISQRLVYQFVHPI
# Summary of the method: as §1
# [15] = target: T10, ETV7 (Homo sapiens, UniProt Q9Y603 1-341); conditions: protein: recombinant; tags: N-terminal GST; dsDNA, one strand shown
# T10 sequence: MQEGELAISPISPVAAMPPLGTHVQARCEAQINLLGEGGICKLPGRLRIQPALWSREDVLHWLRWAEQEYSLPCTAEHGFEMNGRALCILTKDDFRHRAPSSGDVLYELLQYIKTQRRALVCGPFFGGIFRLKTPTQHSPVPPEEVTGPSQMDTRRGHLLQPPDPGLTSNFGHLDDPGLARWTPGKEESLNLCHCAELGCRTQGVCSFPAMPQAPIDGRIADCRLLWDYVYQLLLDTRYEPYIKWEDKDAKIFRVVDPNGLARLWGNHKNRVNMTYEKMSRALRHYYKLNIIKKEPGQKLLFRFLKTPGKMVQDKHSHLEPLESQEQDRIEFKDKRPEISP
# Summary of the method: as §1
# [16] = target: T11, ELF5 (Homo sapiens, UniProt Q9UKW6-2 1-255); conditions: protein: recombinant; tags: N-terminal GST; dsDNA, one strand shown
# T11 sequence: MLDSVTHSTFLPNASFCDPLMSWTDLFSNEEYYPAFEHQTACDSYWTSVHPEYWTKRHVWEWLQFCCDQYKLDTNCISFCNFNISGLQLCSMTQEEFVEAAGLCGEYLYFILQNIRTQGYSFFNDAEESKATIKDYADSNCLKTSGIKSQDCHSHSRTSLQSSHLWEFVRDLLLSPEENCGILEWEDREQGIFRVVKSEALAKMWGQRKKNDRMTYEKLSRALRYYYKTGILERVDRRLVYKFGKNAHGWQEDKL
# Summary of the method: as §1
# [17] = target: T12, ETV3 (Homo sapiens, UniProt P41162-2 1-143); conditions: protein: recombinant; tags: N-terminal GST; dsDNA, one strand shown
# T12 sequence: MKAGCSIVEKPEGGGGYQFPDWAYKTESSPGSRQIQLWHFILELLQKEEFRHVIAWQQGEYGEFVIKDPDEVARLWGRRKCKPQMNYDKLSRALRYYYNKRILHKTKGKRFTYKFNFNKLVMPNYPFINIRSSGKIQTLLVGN
# Summary of the method: as §1
# [18] = target: ETV6 (Homo sapiens, UniProt P41212 1-452); conditions: protein: recombinant; tags: N-terminal GST; dsDNA, one strand shown
# Summary of the method: as §1
# Sequence of ETV5 (P41161 whole entry): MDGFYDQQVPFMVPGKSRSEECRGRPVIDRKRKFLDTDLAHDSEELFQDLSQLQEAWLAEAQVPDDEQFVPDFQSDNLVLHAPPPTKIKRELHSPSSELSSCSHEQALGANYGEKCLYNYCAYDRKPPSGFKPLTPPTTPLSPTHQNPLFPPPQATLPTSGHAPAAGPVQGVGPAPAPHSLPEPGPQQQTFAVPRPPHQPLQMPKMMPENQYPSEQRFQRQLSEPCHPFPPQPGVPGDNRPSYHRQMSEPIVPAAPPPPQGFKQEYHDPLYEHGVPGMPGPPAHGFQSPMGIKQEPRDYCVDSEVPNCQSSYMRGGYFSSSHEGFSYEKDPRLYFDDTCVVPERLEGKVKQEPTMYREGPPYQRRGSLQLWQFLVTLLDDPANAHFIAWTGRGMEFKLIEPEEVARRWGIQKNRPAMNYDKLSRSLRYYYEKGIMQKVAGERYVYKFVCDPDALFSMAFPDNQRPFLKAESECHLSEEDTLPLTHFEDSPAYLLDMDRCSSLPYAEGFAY
# Sequence of ETV1 (P50549 whole entry): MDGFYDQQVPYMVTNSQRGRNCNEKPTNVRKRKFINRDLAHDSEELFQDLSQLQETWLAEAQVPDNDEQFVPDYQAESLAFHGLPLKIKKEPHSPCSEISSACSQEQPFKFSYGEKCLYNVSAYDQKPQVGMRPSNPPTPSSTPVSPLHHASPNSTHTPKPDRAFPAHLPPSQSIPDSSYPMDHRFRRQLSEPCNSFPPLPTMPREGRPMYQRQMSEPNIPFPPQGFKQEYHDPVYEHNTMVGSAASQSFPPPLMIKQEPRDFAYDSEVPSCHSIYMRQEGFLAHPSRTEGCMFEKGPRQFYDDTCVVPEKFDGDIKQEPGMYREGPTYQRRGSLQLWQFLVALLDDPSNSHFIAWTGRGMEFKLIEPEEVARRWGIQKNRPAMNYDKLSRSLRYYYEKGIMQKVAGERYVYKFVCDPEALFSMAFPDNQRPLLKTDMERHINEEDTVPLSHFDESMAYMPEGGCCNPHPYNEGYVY
# Sequence of HSF1 (Q00613 whole entry): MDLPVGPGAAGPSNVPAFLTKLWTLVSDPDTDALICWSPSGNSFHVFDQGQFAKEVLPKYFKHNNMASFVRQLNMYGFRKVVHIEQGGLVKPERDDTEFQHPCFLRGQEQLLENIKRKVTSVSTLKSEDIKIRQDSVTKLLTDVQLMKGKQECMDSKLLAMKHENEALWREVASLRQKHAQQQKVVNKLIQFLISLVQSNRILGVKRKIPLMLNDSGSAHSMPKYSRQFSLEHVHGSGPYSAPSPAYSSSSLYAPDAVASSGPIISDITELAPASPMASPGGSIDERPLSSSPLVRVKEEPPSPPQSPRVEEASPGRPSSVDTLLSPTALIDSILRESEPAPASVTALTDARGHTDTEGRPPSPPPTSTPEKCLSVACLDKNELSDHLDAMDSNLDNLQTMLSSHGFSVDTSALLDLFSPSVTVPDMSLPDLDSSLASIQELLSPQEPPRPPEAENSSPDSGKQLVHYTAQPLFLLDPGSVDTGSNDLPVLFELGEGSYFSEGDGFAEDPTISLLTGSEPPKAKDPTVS
# Sequence of ETV6 (P41212 whole entry): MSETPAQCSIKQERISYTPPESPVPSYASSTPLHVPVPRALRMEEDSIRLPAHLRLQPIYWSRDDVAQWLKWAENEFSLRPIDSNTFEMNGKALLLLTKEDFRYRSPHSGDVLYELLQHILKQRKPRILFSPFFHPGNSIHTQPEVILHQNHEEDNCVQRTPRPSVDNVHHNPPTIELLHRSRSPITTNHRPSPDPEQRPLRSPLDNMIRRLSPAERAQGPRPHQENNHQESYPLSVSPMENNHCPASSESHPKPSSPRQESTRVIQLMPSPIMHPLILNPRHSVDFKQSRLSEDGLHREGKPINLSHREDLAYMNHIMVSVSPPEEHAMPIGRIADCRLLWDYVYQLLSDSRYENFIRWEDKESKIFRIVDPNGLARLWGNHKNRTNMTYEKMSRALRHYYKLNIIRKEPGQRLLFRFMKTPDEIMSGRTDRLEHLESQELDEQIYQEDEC
# Sequence of ELF4 (Q99607 whole entry): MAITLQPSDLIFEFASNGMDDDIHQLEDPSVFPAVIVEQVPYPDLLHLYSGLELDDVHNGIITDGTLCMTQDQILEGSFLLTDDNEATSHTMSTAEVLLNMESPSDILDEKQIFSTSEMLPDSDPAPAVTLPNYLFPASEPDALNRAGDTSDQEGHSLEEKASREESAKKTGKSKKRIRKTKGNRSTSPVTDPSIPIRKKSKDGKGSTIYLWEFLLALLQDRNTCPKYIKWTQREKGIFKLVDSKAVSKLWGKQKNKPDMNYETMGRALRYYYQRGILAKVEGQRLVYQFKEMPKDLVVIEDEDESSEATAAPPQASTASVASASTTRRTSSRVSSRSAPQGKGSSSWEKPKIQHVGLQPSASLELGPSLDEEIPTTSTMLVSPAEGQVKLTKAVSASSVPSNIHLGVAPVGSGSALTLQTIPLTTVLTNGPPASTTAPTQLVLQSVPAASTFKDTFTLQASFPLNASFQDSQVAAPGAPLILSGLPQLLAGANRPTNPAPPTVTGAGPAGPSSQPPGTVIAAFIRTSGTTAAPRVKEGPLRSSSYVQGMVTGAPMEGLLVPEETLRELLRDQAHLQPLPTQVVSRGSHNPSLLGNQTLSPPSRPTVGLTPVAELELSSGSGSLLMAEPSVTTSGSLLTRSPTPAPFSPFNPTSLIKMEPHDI
# Sequence of CRX (O43186 whole entry): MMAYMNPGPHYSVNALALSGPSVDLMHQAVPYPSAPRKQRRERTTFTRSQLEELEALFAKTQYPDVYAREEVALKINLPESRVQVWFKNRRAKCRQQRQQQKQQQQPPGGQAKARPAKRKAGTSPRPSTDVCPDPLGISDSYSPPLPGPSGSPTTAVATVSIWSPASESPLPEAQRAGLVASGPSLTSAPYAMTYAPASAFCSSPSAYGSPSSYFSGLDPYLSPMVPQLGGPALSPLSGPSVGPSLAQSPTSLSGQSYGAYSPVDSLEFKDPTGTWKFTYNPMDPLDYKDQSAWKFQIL
sequence,measurement,setting,value
TAACAA,binding signal,[1],"1.18 fold enrichment (6-mer frequency, TF over GST control)"
same,binding signal,[2],"1.12 fold enrichment (6-mer frequency, TF over GST control)"
same,binding signal,[3],"1.25 fold enrichment (6-mer frequency, TF over GST control)"
same,binding signal,[4],"1.12 fold enrichment (6-mer frequency, TF over GST control)"
same,binding signal,[5],"1.19 fold enrichment (6-mer frequency, TF over GST control)"
same,binding signal,[6],"1.15 fold enrichment (6-mer frequency, TF over GST control)"
same,binding signal,[7],"1.26 fold enrichment (6-mer frequency, TF over GST control)"
same,binding signal,[8],"1.28 fold enrichment (6-mer frequency, TF over GST control)"
same,binding signal,[9],"1.48 fold enrichment (6-mer frequency, TF over GST control)"
same,binding signal,[10],"1.2 fold enrichment (6-mer frequency, TF over GST control)"
same,binding signal,[11],"1.33 fold enrichment (6-mer frequency, TF over GST control)"
same,binding signal,[12],"1.18 fold enrichment (6-mer frequency, TF over GST control)"
same,binding signal,[13],"1.15 fold enrichment (6-mer frequency, TF over GST control)"
same,binding signal,[14],"1.14 fold enrichment (6-mer frequency, TF over GST control)"
same,binding signal,[15],"1.21 fold enrichment (6-mer frequency, TF over GST control)"
same,binding signal,[16],"1.14 fold enrichment (6-mer frequency, TF over GST control)"
same,binding signal,[17],"1.19 fold enrichment (6-mer frequency, TF over GST control)"
same,binding signal,[18],"1.15 fold enrichment (6-mer frequency, TF over GST control)"
